The test system of this assay is RIVA. Put plainly: growth inhibition by drug plus 177Lu-lilotomab satetraxetan (1 - RLU/untreated control) (fraction); higher = stronger inhibition. The settings on record: 177Lu-lilotomab satetraxetan 0.5 ug/ml. On the procedure: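 RIVA (RI-1) ABC-DLBCL cells were pretreated or not for 18 h with 0.5 ug/ml 177Lu-lilotomab satetraxetan (600 MBq/mg), washed and seeded (3000 cells/well) on 384-well plates pre-printed with the Selleck Cambridge Cancer Compound library. Viability was read by RealTime-Glo luminescence on days 3-6 after seeding. Effect = 1 - RLU/mean RLU of the 48 untreated no-drug control wells per plate; Bliss score = (M-E)/(1-Fa).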

For `Cc1ccccc1-n1c(Cn2cnc3c(N)ncnc32)nc2cccc(C)c2c1=O`, the “growth inhibition by drug plus 177Lu-lilotomab satetraxetan” value (“growth inhibition” for short) came out at 0.471 (10 nM, time (day): 3); 0.529 (10 nM, time (day): 4); 0.546 (10 nM, time (day): 5); 0.556 (10 nM, time (day): 6); 0.375 (100 nM, time (day): 3); 0.45 (100 nM, time (day): 4). The “growth inhibition” value came to 0.472 (100 nM, time (day): 5) and 0.479 (100 nM, time (day): 6).
As for `CC1=C2C[C@H]3[C@@H](CC=C4C[C@@H](O)CC[C@@]43C)[C@@H]2CC[C@]12O[C@@H]1C[C@H](C)CN[C@H]1[C@H]2C` [Cyclopamine], the “growth inhibition” value is, setting by setting: (10 nM, time (day): 3) 0.301; (10 nM, time (day): 4) 0.397; (10 nM, time (day): 5) 0.41; (10 nM, time (day): 6) 0.418; (100 nM, time (day): 3) 0.454; (100 nM, time (day): 4) 0.57. Moreover, the “growth inhibition” value is, setting by setting: (100 nM, time (day): 5) 0.559; (100 nM, time (day): 6) 0.53.
As to `Cc1cc2c(C(C)C)c(O)c(O)c(C=O)c2c(O)c1-c1c(C)cc2c(C(C)C)c(O)c(O)c(C=O)c2c1O` [Gossypol], the “growth inhibition” value reads like this: (10 nM, time (day): 3) 0.354; (10 nM, time (day): 4) 0.475; (10 nM, time (day): 5) 0.501; (10 nM, time (day): 6) 0.51; (100 nM, time (day): 3) 0.233; (100 nM, time (day): 4) 0.353. The “growth inhibition” value runs as follows: (100 nM, time (day): 5) 0.38; (100 nM, time (day): 6) 0.364.
With `CC(O)(CS(=O)(=O)c1ccc(F)cc1)C(=O)Nc1ccc(C#N)c(C(F)(F)F)c1` (stereo not given) [Bicalutamide (Casodex)], the “growth inhibition” value came to 0.401 (10 nM, time (day): 3); 0.506 (10 nM, time (day): 4); 0.542 (10 nM, time (day): 5); 0.556 (10 nM, time (day): 6); 0.351 (100 nM, time (day): 3); 0.443 (100 nM, time (day): 4). In addition, the “growth inhibition” value (100 nM, time (day): 5) is 0.458 and the “growth inhibition” value (100 nM, time (day): 6) is 0.432.
With `Cn1cc(C2=C(c3cn(C4CCN(Cc5ccccn5)CC4)c4ccccc34)C(=O)NC2=O)c2ccccc21`, the “growth inhibition” value reads like this: (10 nM, time (day): 3) 0.515; (10 nM, time (day): 4) 0.546; (10 nM, time (day): 5) 0.557; (10 nM, time (day): 6) 0.564; (100 nM, time (day): 3) 0.356; (100 nM, time (day): 4) 0.435. Besides, the “growth inhibition” value (100 nM, time (day): 5) is 0.443 and the “growth inhibition” value (100 nM, time (day): 6) is 0.436.

Source of the values: the supplement of paper PMC6897291.
